Source: PubChem BioAssay AID743364 (National Center for Advancing Translational Sciences (NCATS), 2014)
Activity calls are given as the source filed them. The call rests on the fitted dose curve; in most records, active means well fitted curve in the direction sought with a large enough effect; inactive means no such curve, though single readings can be large or run the other way.

test: qHTS profiling of inhibitors of Plasmodium falciparum (3D7) proliferation (acoustic dispense); conditions: P. falciparum 3D7 in erythrocytes, SYBR Green, 72 h; series mostly up to 49.8 µM; activity change: at the top concentration

Activity change, inactive:
C[C@H]1c2cccc(O)c2C(O)=C2C(=O)[C@]3(O)C(O)=C(C(N)=O)C(=O)[C@@H](N(C)C)[C@@H]3[C@@H](O)[C@@H]21 -0.335%
CCCCCCOC(=O)C1(O)CC2OC1(C)n1c3ccccc3c3c4c(c5c6ccccc6n2c5c31)C(=O)NC4 (stereo not given) 34.6% [at 1.88 µM]
CC[C@@]1([C@@H]2O[C@@H]([C@H]3O[C@@](O)(CO)[C@H](C)C[C@H]3C)C[C@H]2C)CC[C@H]([C@]2(C)CC[C@]3(C[C@H](O)[C@@H](C)[C@@H]([C@@H](C)[C@@H](OC)[C@H](C)C(=O)O)O3)O2)O1 -0.944% [at 23.2 µM]
CCC(=O)N1CCN(c2ccc(-n3c(=O)ccc4cnc5ccc(-c6cnc7ccccc7c6)cc5c43)cc2C(F)(F)F)CC1 0.958%
NC1CCC(Nc2nc(Nc3ccc(C(=O)N4CCCCC4)cc3)c3ncn(-c4cccc(F)c4)c3n2)CC1 (stereo not given) -1.28%
CC(Sc1nc2ccccc2[nH]1)C(=O)NN=Cc1cc(Br)ccc1O (stereo not given) 28.2% [at 4.15 µM]
C=CCn1c(=O)c2cnc(Nc3ccc(N4CCN(C)CC4)cc3)nc2n1-c1cccc(C(C)(C)O)n1 -0.259%
COCCn1c2c([n+](Cc3cnccn3)c1C)C(=O)c1ccccc1C2=O 0.59%
CO[C@@H]1C(N(C)C(=O)c2ccccc2)C[C@H]2O[C@]1(C)n1c3ccccc3c3c4c(c5c6ccccc6n2c5c31)C(=O)NC4=O (stereo not given in full) 13.6%
CN([C@@H](Cc1ccc(OS(=O)(=O)c2cccc3cnccc23)cc1)C(=O)N1CCN(c2ccccc2)CC1)S(=O)(=O)c1cccc2cnccc12 1.31%
FC(F)c1nc2ccccc2n1-c1nc(N2CCOCC2)nc(N2CCOCC2)n1 4.59%
Cn1cc(C2=C(c3c4n(c5ccccc35)CCC(CN)C4)C(=O)NC2=O)c2ccccc21 (stereo not given) 2.82%
C[C@@H](Oc1ccc2[nH]nc(C=Cc3cnn(CCO)c3)c2c1)c1c(Cl)cncc1Cl -0.856%
C[C@@H]1CCC2[C@@H](C)[C@@H](O)O[C@@H]3O[C@@]4(C)CC[C@@H]1[C@@]23OO4 (stereo not given in full) -0.572%
C[C@H](Cn1cnc2c(N)ncnc21)OCP(=O)(O)O 0.919%
CCCCN(CCCC)CC(O)c1cc(Cl)cc2c1-c1ccc(Cl)cc1C2=Cc1ccc(Cl)cc1 (stereo not given) -1.15%
COc1ccc2cc3[n+](cc2c1OC)CCc1cc2c(cc1-3)OCO2 -1.81%
CCN(CC)CCNC(=O)c1c(C)[nH]c(C=C2C(=O)Nc3ccc(F)cc32)c1C 9.21% [at 100 µM]
C#Cc1cccc(Nc2ncnc3cc(OC)c(OCCCCCCC(=O)NO)cc23)c1 -0.748%
CCc1cc(Nc2nccc(-c3c(-c4ccc(OC)c(C(=O)Nc5c(F)cccc5F)c4)nc4ccccn34)n2)c(OC)cc1N1CCC(N2CCN(S(C)(=O)=O)CC2)CC1 -0.953%
Clc1ccc2c(N3CCN(CCCN4CCN(c5ccnc6cc(Cl)ccc56)CC4)CC3)ccnc2c1 -1.45% [at 23.2 µM]
Cc1nc2cnc3ccc(C#Cc4cccnc4)cc3c2n1-c1ccc(C(C)(C)C#N)cc1 -0.261%
CC[C@H]1CN2CCc3cc(OC)c(OC)cc3[C@H]2C[C@@H]1C[C@@H]1NCCc2cc(OC)c(OC)cc21 -0.291%
Nc1ccc(-c2ccc3ncc4ccc(=O)n(-c5cccc(C(F)(F)F)c5)c4c3c2)cn1 -7.03%
CCS(=O)(=O)Nc1ccc2[nH]c(O)c(C(=Nc3ccc(CN4CCCCC4)cc3)c3ccccc3)c2c1 -1.12%
Cn1c2ccccc2c2c3c(c4c5ccccc5n(CCC#N)c4c21)CNC3=O 26.1%
CN(C)c1ccc(C(=C2C=CC(=[N+](C)C)C=C2)c2ccc(N(C)C)cc2)cc1 107%
CCn1nnc2c(N3CCOCC3)nc(-c3ccc(NC(=O)Nc4ccc(C(=O)N5CCN(C)CC5)cc4)cc3)nc21 1.28%
CN(C(=O)OC(C)(C)C)[C@@H](Cc1ccc(O[S+](=O)([O-])c2cccc3cnccc23)cc1)C(=O)N1CCN(C(=O)OCc2ccccc2)CC1 0.844%
COc1ccc(-c2cc3c(C)nc(N)nc3n(C3CCC(OCCO)CC3)c2=O)cn1 (stereo not given) -1.59%
OB1OCc2cc(F)ccc21 5.24%
COC(=O)[C@]12CCC(C)(C)C[C@@H]1[C@@H]1C(=O)C=C3[C@@]4(C)C=C(C#N)C(=O)C(C)(C)[C@@H]4CC[C@@]3(C)[C@]1(C)CC2 58.1%
Cc1nc2c(C#N)cccc2n1-c1ccc(C(=O)NC2CC2)s1 4.45%
CC1(CN2CCC(n3c(=O)[nH]c4ccccc43)CC2)OCc2ccccc2-n2cccc21 (stereo not given) -0.657%
C[C@H]1[C@@H](OC(=O)CCC(=O)O)O[C@@H]2O[C@@]3(C)CC[C@@H]4[C@H](C)CC[C@@H]1[C@@]24OO3 0.0623%
